Here are results for 37 molecules from PubChem BioAssay (NCATS).

Structures are written as SMILES. “And” between values parts separate entries of the source, which are not always exact repeats. Equal values may be shown once. Records with an inconclusive call do not appear. Unmarked numbers belong to inactive results. The source made the active and inactive calls. The call rests on the fitted dose curve; in most records, active means well fitted inhibition curve with a large enough effect; inconclusive means small, poorly fitted or top-dose-only effect; inactive means flat fitted curve, though single readings scatter.
Further: nearly all actives have a fitted effect of over 70% in size.
Potency means the concentration at half of the fitted maximal effect.

For one assay, the system named is Zika virus NS2B-NS3 protease (unlinked complex). Put plainly: Confirmatory screen GU AMC qHTS for Zika virus inhibitors (AID 1347153).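 On Potency: enzyme at 25 nM with substrate at 10 µM below its Km of 18.3 µM.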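 On activity, negative = inhibition: percent inhibition with 0% = no inhibitor control and 100% = no enzyme control.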 To be noted: Recombinant NS2B-NS3 protease, AMC substrate fluorescence; series mostly up to 57.1 µM; activity, negative = inhibition: at the top concentration. An outline of the steps:
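Unlinked NS2B-NS3 complex (25 nM) in 10 mM Tris-HCl pH 8.0, 0.01% Tween 20 preincubated 15 min with compound, then 10 microM Bz-Nle-KRR-AMC (Km 18.3 µM). Fluorescence change over 15 min, normalized, Hill-fitted.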
For orientation: In qHTS, concentration-response curves come from the screen itself.
In the case of `Cc1ccc(-n2[nH]c(C)c(N=Nc3cccc(-c4cccc(C(=O)O)c4)c3O)c2=O)cc1C`, the Potency was 15.2 µM (active).
Regarding `CCCCCCCCc1ccc(CCC(N)(CO)CO)cc1`, the “activity, negative = inhibition” value was 1.89%.
Take `COc1ccc(S(=O)(=O)Nc2cc(-c3c(O)ccc4ccccc34)c(O)c3ccccc23)cc1`: the Potency is 24.1 µM (active).
For the molecule `C[C@@H](NCc1cc2ccccc2[nH]1)c1cccc2ccccc12`, the “activity, negative = inhibition” value is 0.642%.
For the molecule `CC(C)c1cc(C(C)C)c(CC(=O)NS(=O)(=O)Oc2c(C(C)C)cccc2C(C)C)c(C(C)C)c1`, the Potency was 11.1 µM (active).

In a further assay the test system is Zika virus NS2B-NS3 protease. The assay is described as follows: Primary screen GU AMC qHTS for Zika virus inhibitors (AID 1347154).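 On activity change, negative = inhibition: 0% = no-inhibitor control and -100% = no-enzyme control.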 To be noted: Zika NS2B-NS3 unlinked protease, AMC fluorogenic substrate; series mostly up to 54.1 µM; activity change, negative = inhibition: at the top concentration. An outline of the steps:
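Unlinked Zika NS2B hydrophilic domain–NS3 protease complex at 25 nM in 10 mM Tris-HCl pH 8.0, 0.01% Tween 20, with an AMC peptide substrate. Fluorescence change (340/450 nm) over 15 min at room temperature, normalized to controls, fitted to 4-parameter Hill.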
Take `C[C@H]1O[C@H](O[C@H]2[C@H](O)[C@@H](O)[C@@H](O[C@H]3[C@H](O)[C@@H](O)C(O)O[C@H]3CO)O[C@H]2CO)[C@H](O)[C@@H](O)[C@H]1N[C@H]1C=C(CO)[C@@H](O)[C@H](O)[C@@H]1O` (stereo not given in full): the “activity change, negative = inhibition” value was 0.311%.
Regarding `COc1cc2c(Nc3ccc(Cl)c(Cl)c3F)ncnc2cc1OCC1C[C@@H]2CN(C)C[C@H]2C1`, the “activity change, negative = inhibition” value was -1.3%.
On the same count and under the same terms, to `C[C@@]12C[C@@]3(O)O[C@@H](O1)[C@]1(COC(=O)c4ccccc4)[C@@H]3C[C@@]12O[C@@H]1O[C@H](CO)[C@@H](O)[C@H](O)[C@@H]1O` belongs 6.27%.
As to `Cc1ccc(-n2[nH]c(C)c(N=Nc3cccc(-c4cccc(C(=O)O)c4)c3O)c2=O)cc1C`, the Potency was 19.2 µM (active).
`CCCCCCCCc1ccc(CCC(N)(CO)CO)cc1`: the “activity change, negative = inhibition” value is 15.2%.
As for `COc1ccc(S(=O)(=O)Nc2cc(-c3c(O)ccc4ccccc34)c(O)c3ccccc23)cc1`, the Potency is 24.1 µM (active).
For the molecule `CC(O)(C#Cc1ccc2c(c1)N(c1nc(N)ncc1Cl)CC2)c1nccs1` (stereo not given), the “activity change, negative = inhibition” value was -2.32%.
In the case of `COc1ccnc2[nH]cc(C(=O)C(=O)N3CCN(C(=O)c4ccccc4)C[C@@H]3C)c12`, the “activity change, negative = inhibition” value is 4.44%.
On to `NC(=O)c1cccc(-c2cccc(OC(=O)NC3CCCCC3)c2)c1`, for which the “activity change, negative = inhibition” value is 6.33%.
Take `c1cc(N[C@@H]2CCNC2)nc(-c2cnc3ccc(-c4cn[nH]c4)cn23)c1`: the Potency was 19.2 µM (active).
For `Cc1ccccc1C(=O)Nc1ccc(C(=O)N2CCCC(O)c3cc(Cl)ccc32)c(C)c1` (stereo not given), the “activity change, negative = inhibition” value is -8.05%.
Take `Cn1cnc2c(F)c(Nc3ccc(Br)cc3F)c(C(=O)NOCCO)cc21`: the “activity change, negative = inhibition” value is 24.6%.
As for `c1ccc(CNc2nc(NCc3ccccc3)c3ccccc3n2)cc1`, the “activity change, negative = inhibition” value is -2.38%.
As for `CC(=O)O[C@]1(C(C)=O)CC[C@H]2[C@@H]3C=C(C)C4=CC(=O)CC[C@]4(C)[C@@H]3CC[C@@]21C`, the “activity change, negative = inhibition” value is 0.685%.
In the case of `N#Cc1cc(NC(=O)Nc2nnc(-c3ccncc3)s2)ccc1-c1cn[nH]c1`, the “activity change, negative = inhibition” value was -8.5%.
On the same count and under the same terms, to `CCOC(=O)N1CCN([N+]([O-])=NOc2ccc([N+](=O)[O-])cc2[N+](=O)[O-])CC1` belongs -6.15%; to `CCc1ccc(C(=O)Nc2cc(CN3CCN(C)CC3)cc(C(F)(F)F)c2)cc1C#Cc1cnc2ccnn2c1`, -7.67%; to `COc1ccc(CCC(=O)c2c(O)cc(O[C@@H]3O[C@H](CO)[C@@H](O)[C@H](O)[C@@H]3O[C@@H]3O[C@@H](C)[C@H](O)[C@@H](O)[C@@H]3O)cc2O)cc1O`, -1.15%.
Same read-out and setting: the same measure for `O=C(C[C@@H]1CC=CCCC(=O)O[C@H](c2ccccc2)CNC1=O)NCc1ccc(Cl)cc1`: 9.21%; for `C[N+]1(C)[C@@H]2C[C@@H](OC(=O)C(O)(c3cccs3)c3cccs3)C[C@H]1[C@@H]1O[C@@H]12`: 10.7%.
Regarding `OCCN1C[C@H](O)[C@@H](O)[C@H](O)[C@@H]1CO`, the “activity change, negative = inhibition” value is 30.2%.
With `FC(F)(F)c1ccc(Nc2nc3ccc(Oc4ccnc(-c5ncc(C(F)(F)F)[nH]5)c4)cc3[nH]2)cc1`, the “activity change, negative = inhibition” value was -12%.
In the case of `COc1cc(C(C)C)c(Oc2cnc(NC(CO)CO)nc2N)cc1I`, the “activity change, negative = inhibition” value is 1.4%.
With `C=C1C(=O)O[C@H]2[C@@H]1CCC(C)=CCC[C@@]1(C)O[C@@H]21`, the “activity change, negative = inhibition” value is 7.99%.
For the molecule `CC(=O)C1=C(O)C=C2Oc3c(C(C)=O)c(O)c(C)c(O)c3C2(C)C1=O` (stereo not given), the “activity change, negative = inhibition” value was -10.7%.
With `C=C(C)[C@@H]1CC[C@]2(C(=O)O)CC[C@]3(C)[C@H](CC[C@@H]4[C@@]5(C)CC[C@H](O)C(C)(C)[C@@H]5CC[C@]43C)[C@@H]12`, the “activity change, negative = inhibition” value is 2.34%.
As to `C[C@@H](Cc1cc2c(c(C(N)=O)c1)N(CCCO)CC2)NCCOc1ccccc1OCC(F)(F)F`, the “activity change, negative = inhibition” value was -9.48%.
With `C[C@H]1COc2c(N3CCN(C)CC3)c(F)cc3c(=O)c(C(=O)O)cn1c23`, the Potency was 27.1 µM (active) and 10.6 µM (active).
As for `Cn1cc(C[C@@H](N)C(=O)O)c2ccccc21`, the “activity change, negative = inhibition” value was 3.43% [at 25.8 µM].
The same measure, in the same setting: to `CC(=CC(=O)Nc1ccccc1C(=O)O)c1ccc2ccccc2c1` belongs -21.2%; to `C[C@H](NC(=O)[C@@H](O)c1cc(F)cc(F)c1)C(=O)N[C@@H]1C(=O)N(C)c2ccccc2-c2ccccc21`, 0.499%; to `OCc1ccccc1O[C@@H]1O[C@H](CO)[C@H](O)[C@H](O)[C@H]1O`, 6.85%.
Turning to `CCCCOc1ccc(C(=O)Nc2ccc(F)cc2F)cc1`, the “activity change, negative = inhibition” value is -14.5%.
With `CN(N=O)C(=O)N[C@H]1C(O)OC(CO)[C@@H](O)[C@H]1O` (stereo not given in full), the “activity change, negative = inhibition” value is 8.04%.
Same read-out and setting: to `CC(=O)OC[C@@H]1O[C@@H](n2ccc(=O)[nH]c2=O)[C@H](OC(C)=O)[C@H]1OC(C)=O` belongs -2.76%.
